Experimental data: PubChem BioAssay (NCATS)
Results filed as inconclusive are left out. Active and inactive are the calls of the source. Unless noted, the call rests on the fitted dose curve; in most records, active means well fitted curve in the direction sought with a large enough effect; inconclusive means small, poorly fitted or top-dose-only effect, or another doubt; inactive means no such curve, though single readings can be large; an effect the other way counts as inactive or inconclusive.

Tests used:
[1] = molecular target: Lysosomal acid glucosylceramidase (Homo sapiens) (UniProt P04062); test: Glucocerebrosidase-p2 (AID 348; in the data active means potency below about 10 µM; further: potency means the concentration at half of the fitted maximal effect); details: purified GBA, blue fluorogenic substrate, 40 min
Summary of the method: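 Compounds titrated from 0.6 nM upwards against 0.2 nM enzyme in pH 5.9 citric acid/KH2PO4, taurocholate, tween-20; blue fluorogenic substrate 80 uM, 40 min room temperature, stopped and read Ex 365/Em 440 for AC50.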

[2] = AP1 Signaling Pathway (AID 357; active means well fitted curve in either direction with a large enough effect, not every such curve was filed as active; further: on the % scale 0 is the no-effect control and ±100 the full control effect); details: ME-180 AP-1-bla reporter, EGF-induced, beta-lactamase ratio, 5 h; at 7.69 µM (top of the series) unless noted
Summary of the method: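 AP-1-bla ME-180 cells with beta-lactamase reporter under AP-1 response element, stimulated with EC50 EGF; compounds titrated, 5 hours at 37 degrees Celsius. CCF4 read at 460/530 nm ratio; positive and negative modulators judged by AC50.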

[3] = molecular target: Cytochrome P450 1A2 (Homo sapiens) (UniProt P05177); test: p450-cyp1a2 (AID 410; calls by dose curve; further: potency means the concentration at half of the fitted maximal effect;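 on activity change, negative = inhibition: -100% = full effect of reference inhibitor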); details: recombinant CYP1A2, luciferin-ME demethylation, luminescence; series mostly up to 57 µM
Summary of the method: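 Human CYP1A2 (20nM) demethylated Luciferin-ME at its Km (100uM) in 100mM KPO4. After 10 min compound preincubation, NADPH regeneration ran the reaction 60 min at room temperature. Luciferin was read by luminescence, normalized to 57 uM furafylline.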

[4] = Stat Signaling Pathway (AID 446; active means well fitted curve in either direction with a large enough effect, not every such curve was filed as active;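 further: ME-180 cervical cancer cells given 40 pM IL-6 alongside compound; SIE-controlled beta-lactamase reporter measured as 460/530 nm FRET emission ratio; on the % scale 0 is the no-effect control and ±100 the full control effect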); details: ME-180 SIE beta-lactamase reporter, IL-6 stimulated, 5 h; at 7.69 µM (top of the series) unless noted
Summary of the method: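 ME-180 cells carrying a SIE-driven beta-lactamase reporter are stimulated with 40 pM IL-6 for 5 h at 37C in the presence of compound. The 460/530 nm FRET substrate ratio is read after 2.5 h at RT. Data are normalised to 300 pM IL-6 and to 125 nM JAK inhibitor controls.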

[5] = molecular target: Glucocorticoid receptor (Homo sapiens) (UniProt P04150); test: GR-GFP Redistribution (AID 450;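 active means compounds whose dose series gives a full or clear partial fitted curve of increased nuclear translocation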; further: potency means the concentration at half of the fitted maximal effect); details: U2OS GR-GFP nuclear translocation, laser cytometry, 2 h
[6] = molecular target: Glucocorticoid receptor (Homo sapiens) (UniProt P04150); test: GR-EFC Redistribution (AID 451; calls by dose curve; further: potency means the concentration at half of the fitted maximal effect); details: CHO-K1 GR-EFC translocation, beta-gal luminescence, 2 h
Summary of the method: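 CHO-K1 cells expressing nuclear EA and GR-ED fragments of b-gal; compounds titrated up to 46 uM final, 2 h at 37 C. GR nuclear translocation read as complemented b-gal luminescence after 1 h RT detection.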

[7] = molecular target: Mitogen-activated protein kinase 10 (Mus musculus) (UniProt Q61831); test: JNK3 AlphaScreen Assay (AID 530; active means well fitted curve in either direction with a large enough effect, not every such curve was filed as active;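 further: kinase came from lysate of stimulated human HepG2 cells; signal reports phosphorylation of biotinylated GST-cJun 1-79 at Ser73 with 10 µM ATP; on the % scale 0 is the no-effect control and ±100 the full control effect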); details: JNK3 lysate, c-Jun phosphorylation; series mostly up to 57.1 µM
Summary of the method: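 qHTS format: compounds tested as titrations against IL-1beta/TNF-alpha-activated HepG2 lysate JNK3 with biotin-GST-cJun substrate and 10 uM ATP at room temperature. Loss of anti-phospho-cJun AlphaScreen signal indicates inhibition.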

[8] = qHTS Assay for Lipid Storage Modulators (AID 1519; calls by dose curve); details: Drosophila S3 cells, BODIPY lipid droplet/cell ratio, laser cytometry, cells loaded with oleic acid; for activity change, negative = inhibition: at 57.5 µM (top of the series)
Summary of the method: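 Cells seeded at 5,000 per well were treated with compounds over a concentration series and loaded with oleic acid (400 uM, as added). Lipid droplet fluorescence (488 nm excitation, 500-530 nm channel) was read by laser-scanning cytometry and normalized to 20 uM Triacsin C.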

[9] = molecular target: Dual specificity protein kinase CLK4 (Homo sapiens) (UniProt Q9HAZ1); test: qHTS Assay for Inhibitors of CDC-like Kinase 4 (Kinase-Glo Assay) (AID 1770); details: recombinant Clk4, Kinase-Glo ATP depletion luminescence; series mostly up to 66.7 µM; further: on the % scale 0 is the no-effect control and ±100 the full control effect; nearly all actives have a fitted effect of over 65% in size
Summary of the method: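 Luminescent ATP-depletion read-out (Kinase-Glo) after 4.5 h room-temperature reaction of Clk4 (25 nM final) with RS peptide (100 uM) and ATP (1 uM), pH 7.5 Tris buffer with MgCl2 and DTT.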

[10] = molecular target: Dual specificity protein kinase CLK4 (Homo sapiens) (UniProt Q9HAZ1); test: qHTS Assay for Inhibitors of CDC-like Kinase 4 (ADP-Glo Assay) (AID 1771); details: recombinant CLK4, ADP-Glo luminescence; series mostly up to 80 µM; further: on the % scale 0 is the no-effect control and ±100 the full control effect; nearly all actives have a fitted effect of over 70% in size
Summary of the method: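 Clk4 (25 nM) was incubated 1 hr at room temperature with 100 uM RS repeat peptide and 1 uM ATP in buffer with 2 mM MgCl2, 0.5 mM EGTA, 2.5 mM DTT. ADP formed was quantified by ADP-Glo luminescence.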

[11] = molecular target: Dual specificity protein kinase CLK4 (Homo sapiens) (UniProt Q9HAZ1); test: qHTS Assay for Inhibitors of CDC-like Kinase 4 (ADP-FP Assay) (AID 1795); details: Transcreener ADP fluorescence polarization; series mostly up to 50 µM;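 further: recombinant human CLK4 phosphorylating RS repeat peptide at 1 µM ATP; on the % scale 0 is the no-effect control and ±100 the full control effect; nearly all actives have a fitted effect of over 60% in size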
Summary of the method: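 Kinase activity was measured as ADP production using Transcreener orange tracer (4 nM) and ADP antibody (1 ug/mL) fluorescence polarization, with ADP calculated from a calibration curve. The 1 h reaction contained 6.25 nM Clk4, 1 uM ATP and 100 uM RS peptide at pH 7.5 with Mg2+.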

[12] = molecular target: Ubiquitin carboxyl-terminal hydrolase 1 (Homo sapiens) (UniProt O94782); test: Inhibitors of USP1/UAF1: Pilot qHTS (AID 504865); details: purified USP1/UAF1, Ub-rhodamine cleavage fluorescence; series mostly up to 54.9 µM;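 further: rhodamine fluorescence freed from ubiquitin-rhodamine substrate followed over time; top concentration of the series differs between compounds; on the % scale 0 is the no-effect control and ±100 the full control effect; nearly all actives have a fitted effect of over 35% in size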
Summary of the method: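 Deubiquitinase activity followed as kinetic rhodamine fluorescence release from 150 nM Ub-Rho. 1 nM USP1/UAF1 with compound, after 15 min room-temperature preincubation, in HEPES pH 7.8 buffer containing TCEP, EDTA, BSA and Tween-20.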

[13] = NFAT Signaling Pathway (AID 444; active means well fitted curve in either direction with a large enough effect, not every such curve was filed as active;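 further: carbachol stimulus at about its EC50 of 1 µM final; on the % scale 0 is the no-effect control and ±100 the full control effect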); details: Jurkat NFAT-bla M1, carbachol, beta-lactamase ratio, 5 h; at 7.69 µM (top of the series) unless noted
Summary of the method: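 Jurkat cells with NFAT-driven β-lactamase reporter and co-expressed M1 receptor, stimulated with carbachol (final 1 uM, ~EC50), compound titration, 5 h at 37 °C. CCF4 loaded 1 h at RT; 460/530 nm ratio gave %activity and AC50.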

[14] = molecular target: 3',5'-cyclic-AMP phosphodiesterase 4B (Homo sapiens) (UniProt Q07343); test: qHTS Assay for Inhibitors of PDE-IV (AID 607; active means well fitted activation curve with a large enough effect in the main read-out, with a control signal flat, not every such curve was filed as active; further: % of control where 0% means no effect); details: HEK293 ACTOne CNG channel cells, membrane potential fluorescence; series mostly up to 22.9 µM
Summary of the method: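 HEK293 ACTOne cells with CNG channel (1000/well), endogenous PDE4; membrane potential dye, compounds up to 22.9 uM final. Fluorescence Ex 535/Em 590; RO 20-1724 (100 uM final) as reference.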

[15] = molecular target: Cytochrome P450 3A4 (Homo sapiens) (UniProt P08684); test: qHTS Assay for Activators of Cytochrome P450 3A4 (AID 885); details: recombinant CYP3A4, Luciferin-PPXE luminescence, 60 min; series mostly up to 57.1 µM; further: nearly all actives have a fitted effect of over 65% in size
Summary of the method: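 Human CYP3A4 (20 nM) with Luciferin-PPXE at 25 uM (its KM) in 200 mM KPO4; 10 min compound preincubation, then NADPH regeneration and 60 min reaction at RT. Luciferin read by luminescence; normalized to 57 uM ketoconazole full inhibition.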

[16] = molecular target: Cytochrome P450 3A4 (Homo sapiens) (UniProt P08684); test: qHTS Assay for Inhibitors and Substrates of Cytochrome P450 3A4 (AID 884); details: recombinant CYP3A4, Luciferin-PPXE luminescence; series mostly up to 57.1 µM; further: potency means the concentration at half of the fitted maximal effect; nearly all actives have a fitted effect of over 50% in size
Summary of the method: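 20 nM human CYP3A4 with 25 uM Luciferin-PPXE (at KM) in 200 mM KPO4, preincubated 10 min with compound; NADPH regeneration started a 60 min RT reaction. Luciferin detected by luminescence, normalized to 57 uM ketoconazole as full inhibition.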

[17] = qHTS Assay for Identification of Small Molecule Agonists for Hypoxia Response Element Signaling Pathway (AID 914; active means well fitted activation curve with a large enough effect in the signal ratio, with a control signal flat, not every such curve was filed as active; the % refers to the signal ratio; further: potency means the concentration at half of the fitted maximal effect); details: ME-180 (cervical carcinoma) HRE-bla reporter, beta-lactamase ratio, CoCl2, 17 h; activation: stronger effect = higher value
Summary of the method: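 HRE-bla ME-180 cells, overnight plating in Opti-MEM with 0.5% dialyzed FBS; cpd titration + EC50 CoCl2, 17 h, 37 degrees Celsius; CCF4 2.5 h RT; 460/530 nm ratio; AC50.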

[18] = molecular target: Cytochrome P450 2C19 (Homo sapiens) (UniProt P33261); test: qHTS Assay for Inhibitors and Substrates of Cytochrome P450 2C19 (AID 899); details: recombinant CYP2C19, luciferin-H EGE luminescence; series mostly up to 57.1 µM; further: on the % scale 0 is the no-effect control and ±100 the full control effect; nearly all actives have a fitted effect of over 60% in size
Summary of the method: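 5 nM human CYP2C19 with 10uM Luciferin-H EGE (at KM) in 50mM KPO4, compound preincubated 10 min at 37C, then NADPH regeneration for 60 min at 37C. Luciferin read by luminescence after detection reagent; normalized to 57uM ketoconazole as full inhibition.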

[19] = measured here: cell count channel max response
[20] = measured here: lipid channel max response

Cytochrome P450 3A4 (Homo sapiens), sequence (P08684 whole entry, looked up): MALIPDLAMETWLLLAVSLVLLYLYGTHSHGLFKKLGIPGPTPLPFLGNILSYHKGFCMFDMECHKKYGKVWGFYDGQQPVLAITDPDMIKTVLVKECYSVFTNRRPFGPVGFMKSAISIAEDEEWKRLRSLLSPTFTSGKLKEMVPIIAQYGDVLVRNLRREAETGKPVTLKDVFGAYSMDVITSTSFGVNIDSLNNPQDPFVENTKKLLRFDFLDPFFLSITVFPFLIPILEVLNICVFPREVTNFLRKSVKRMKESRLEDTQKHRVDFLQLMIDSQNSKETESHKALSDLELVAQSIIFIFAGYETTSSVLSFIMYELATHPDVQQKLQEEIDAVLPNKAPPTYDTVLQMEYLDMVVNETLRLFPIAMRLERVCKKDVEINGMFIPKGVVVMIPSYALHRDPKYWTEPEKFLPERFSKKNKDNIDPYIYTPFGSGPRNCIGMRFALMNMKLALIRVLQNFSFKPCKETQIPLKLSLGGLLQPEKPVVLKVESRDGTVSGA
Ubiquitin carboxyl-terminal hydrolase 1 (Homo sapiens), sequence (O94782 whole entry, looked up): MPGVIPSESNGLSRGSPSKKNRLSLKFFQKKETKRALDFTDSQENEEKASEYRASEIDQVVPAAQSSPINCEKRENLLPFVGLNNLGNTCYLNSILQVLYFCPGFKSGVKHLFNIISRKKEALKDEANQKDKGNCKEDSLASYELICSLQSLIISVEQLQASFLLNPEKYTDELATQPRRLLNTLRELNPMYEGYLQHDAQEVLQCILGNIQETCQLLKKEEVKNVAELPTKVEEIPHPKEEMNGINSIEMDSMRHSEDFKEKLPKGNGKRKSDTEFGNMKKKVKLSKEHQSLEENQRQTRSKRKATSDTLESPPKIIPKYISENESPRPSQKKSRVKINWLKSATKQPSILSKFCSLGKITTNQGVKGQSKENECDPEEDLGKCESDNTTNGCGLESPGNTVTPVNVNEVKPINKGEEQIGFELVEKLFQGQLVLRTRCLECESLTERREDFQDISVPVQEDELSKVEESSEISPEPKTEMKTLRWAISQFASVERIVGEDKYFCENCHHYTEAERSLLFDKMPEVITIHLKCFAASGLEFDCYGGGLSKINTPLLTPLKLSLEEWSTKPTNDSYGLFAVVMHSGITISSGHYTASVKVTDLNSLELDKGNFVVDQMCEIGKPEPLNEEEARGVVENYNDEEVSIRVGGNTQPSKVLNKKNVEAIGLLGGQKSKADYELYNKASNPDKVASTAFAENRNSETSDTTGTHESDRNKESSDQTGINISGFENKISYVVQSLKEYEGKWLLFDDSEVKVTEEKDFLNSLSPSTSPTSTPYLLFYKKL
Glucocorticoid receptor (Homo sapiens), sequence (P04150 whole entry, looked up, the tested form may be a part): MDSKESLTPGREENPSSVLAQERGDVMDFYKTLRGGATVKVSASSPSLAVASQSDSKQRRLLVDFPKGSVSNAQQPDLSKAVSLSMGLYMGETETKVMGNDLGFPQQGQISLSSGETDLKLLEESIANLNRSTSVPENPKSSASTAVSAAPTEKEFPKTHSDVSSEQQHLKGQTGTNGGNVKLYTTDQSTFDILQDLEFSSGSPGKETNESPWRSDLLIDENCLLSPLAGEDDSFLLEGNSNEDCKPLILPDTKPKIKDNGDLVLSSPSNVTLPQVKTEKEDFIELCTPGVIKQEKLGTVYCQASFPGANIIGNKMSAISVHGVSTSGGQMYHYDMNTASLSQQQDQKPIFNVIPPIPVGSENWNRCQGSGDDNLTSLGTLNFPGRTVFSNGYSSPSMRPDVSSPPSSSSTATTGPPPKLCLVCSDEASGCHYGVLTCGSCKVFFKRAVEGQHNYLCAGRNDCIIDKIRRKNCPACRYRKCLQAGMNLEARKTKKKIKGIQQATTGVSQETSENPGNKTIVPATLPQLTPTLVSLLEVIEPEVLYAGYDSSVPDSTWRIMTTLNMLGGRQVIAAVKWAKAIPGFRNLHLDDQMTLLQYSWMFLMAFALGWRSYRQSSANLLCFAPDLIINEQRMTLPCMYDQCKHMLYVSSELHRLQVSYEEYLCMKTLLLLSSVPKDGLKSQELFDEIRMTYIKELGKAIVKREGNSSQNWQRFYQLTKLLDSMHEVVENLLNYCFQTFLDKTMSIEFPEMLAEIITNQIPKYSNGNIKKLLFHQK
Lysosomal acid glucosylceramidase (Homo sapiens), sequence (P04062 whole entry, looked up): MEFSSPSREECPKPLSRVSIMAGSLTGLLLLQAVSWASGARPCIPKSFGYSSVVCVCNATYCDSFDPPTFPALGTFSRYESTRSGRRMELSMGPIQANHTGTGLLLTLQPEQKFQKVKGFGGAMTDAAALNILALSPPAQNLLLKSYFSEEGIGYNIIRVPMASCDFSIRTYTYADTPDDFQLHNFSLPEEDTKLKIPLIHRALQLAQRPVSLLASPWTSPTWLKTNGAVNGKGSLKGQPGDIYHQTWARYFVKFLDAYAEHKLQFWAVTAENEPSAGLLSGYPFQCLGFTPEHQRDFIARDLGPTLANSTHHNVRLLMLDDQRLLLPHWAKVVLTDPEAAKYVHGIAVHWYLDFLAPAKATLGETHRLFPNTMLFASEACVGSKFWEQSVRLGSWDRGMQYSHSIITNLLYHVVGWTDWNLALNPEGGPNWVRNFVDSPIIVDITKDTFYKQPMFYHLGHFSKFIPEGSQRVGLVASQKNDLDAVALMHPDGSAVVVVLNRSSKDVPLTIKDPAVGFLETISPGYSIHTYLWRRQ
Cytochrome P450 1A2 (Homo sapiens), sequence (P05177 whole entry, looked up): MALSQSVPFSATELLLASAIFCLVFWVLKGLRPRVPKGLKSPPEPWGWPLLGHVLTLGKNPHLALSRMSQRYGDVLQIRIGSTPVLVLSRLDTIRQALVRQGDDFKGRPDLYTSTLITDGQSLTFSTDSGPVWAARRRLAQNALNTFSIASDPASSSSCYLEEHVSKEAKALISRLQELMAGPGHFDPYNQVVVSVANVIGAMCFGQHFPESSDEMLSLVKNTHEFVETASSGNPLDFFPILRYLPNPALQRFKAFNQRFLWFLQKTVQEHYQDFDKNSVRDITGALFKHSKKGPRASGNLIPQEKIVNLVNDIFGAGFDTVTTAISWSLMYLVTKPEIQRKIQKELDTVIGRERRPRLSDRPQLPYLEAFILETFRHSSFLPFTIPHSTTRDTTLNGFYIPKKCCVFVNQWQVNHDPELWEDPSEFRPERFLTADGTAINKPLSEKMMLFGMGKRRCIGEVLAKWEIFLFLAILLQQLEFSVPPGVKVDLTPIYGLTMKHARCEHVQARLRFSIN
3',5'-cyclic-AMP phosphodiesterase 4B (Homo sapiens), sequence (Q07343 whole entry, looked up): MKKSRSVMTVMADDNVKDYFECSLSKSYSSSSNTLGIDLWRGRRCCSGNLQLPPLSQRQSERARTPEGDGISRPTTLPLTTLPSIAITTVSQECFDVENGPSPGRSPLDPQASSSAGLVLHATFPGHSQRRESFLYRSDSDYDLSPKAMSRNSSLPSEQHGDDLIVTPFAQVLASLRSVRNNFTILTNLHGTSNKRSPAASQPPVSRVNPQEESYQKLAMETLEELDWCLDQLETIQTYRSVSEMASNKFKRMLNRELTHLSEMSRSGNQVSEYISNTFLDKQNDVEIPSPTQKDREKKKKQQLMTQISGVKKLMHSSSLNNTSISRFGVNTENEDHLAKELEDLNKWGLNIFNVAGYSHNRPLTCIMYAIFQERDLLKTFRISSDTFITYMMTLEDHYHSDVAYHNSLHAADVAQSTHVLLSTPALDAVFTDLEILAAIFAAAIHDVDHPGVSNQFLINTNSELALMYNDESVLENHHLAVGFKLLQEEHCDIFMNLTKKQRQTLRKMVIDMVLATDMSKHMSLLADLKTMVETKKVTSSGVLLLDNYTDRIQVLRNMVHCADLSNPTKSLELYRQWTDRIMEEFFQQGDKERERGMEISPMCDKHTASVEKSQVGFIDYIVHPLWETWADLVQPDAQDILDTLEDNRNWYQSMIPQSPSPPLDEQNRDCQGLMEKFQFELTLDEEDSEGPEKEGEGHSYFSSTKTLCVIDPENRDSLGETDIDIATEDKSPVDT
Dual specificity protein kinase CLK4 (Homo sapiens), sequence (Q9HAZ1 whole entry, looked up): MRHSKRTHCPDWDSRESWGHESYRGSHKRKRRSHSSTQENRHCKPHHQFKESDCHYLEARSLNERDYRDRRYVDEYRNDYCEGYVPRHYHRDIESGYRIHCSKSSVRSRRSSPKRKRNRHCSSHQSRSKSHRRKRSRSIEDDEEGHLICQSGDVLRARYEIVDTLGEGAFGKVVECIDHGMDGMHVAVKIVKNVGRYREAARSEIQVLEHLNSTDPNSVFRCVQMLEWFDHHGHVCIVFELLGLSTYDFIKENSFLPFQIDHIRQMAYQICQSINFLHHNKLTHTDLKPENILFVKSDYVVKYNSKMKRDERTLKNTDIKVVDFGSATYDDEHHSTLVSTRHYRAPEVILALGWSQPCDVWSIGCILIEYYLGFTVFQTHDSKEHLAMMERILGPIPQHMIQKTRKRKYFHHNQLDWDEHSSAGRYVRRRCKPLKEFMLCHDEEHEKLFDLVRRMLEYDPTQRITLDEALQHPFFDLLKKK
Cytochrome P450 2C19 (Homo sapiens), sequence (P33261 whole entry, looked up): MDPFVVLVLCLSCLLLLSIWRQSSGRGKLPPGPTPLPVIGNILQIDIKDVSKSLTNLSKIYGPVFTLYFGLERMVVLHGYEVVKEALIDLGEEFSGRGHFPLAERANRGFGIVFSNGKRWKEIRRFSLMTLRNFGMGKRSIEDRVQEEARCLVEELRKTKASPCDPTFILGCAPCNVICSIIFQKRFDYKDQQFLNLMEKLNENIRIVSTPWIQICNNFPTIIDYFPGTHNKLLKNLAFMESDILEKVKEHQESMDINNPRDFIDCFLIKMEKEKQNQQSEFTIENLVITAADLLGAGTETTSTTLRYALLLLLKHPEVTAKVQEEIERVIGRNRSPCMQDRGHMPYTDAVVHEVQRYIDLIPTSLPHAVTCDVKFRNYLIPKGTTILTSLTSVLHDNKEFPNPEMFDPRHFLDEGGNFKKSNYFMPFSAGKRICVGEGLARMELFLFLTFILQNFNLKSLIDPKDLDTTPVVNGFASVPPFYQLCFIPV

| SMILES | Potency [1] | activity change, negative = inhibition [2] | Potency [3] | activity, negative = inhibition [4] | Potency [5] | Potency [6] | Potency [7] | activity change, negative = inhibition [8] | max response [8, 19] | max response [8, 20] | Potency [9] | Potency [10] | Potency [11] | Potency [12] | activity change, negative = inhibition [13] | Potency [14] | Potency [15] | Potency [16] | Potency [17] | Potency [18] |
| --- | --- | --- | --- | --- | --- | --- | --- | --- | --- | --- | --- | --- | --- | --- | --- | --- | --- | --- | --- | --- |
| CN(C)Cc1ccccc1-c1cc(NCc2ccccc2)ncn1 | > 11.4 µM (inactive) | -0.0154% (inactive) | inactive | 12.3% (inactive) | > 46 µM (inactive) | > 46 µM (inactive) | inactive | 4.72% (inactive) | 6.7% | 9.63% | inactive | inactive | inactive | inactive |  |  |  |  |  |  |
| COc1ccc(-c2nc3cnc(OC)nc3n(-c3ccc(OC)cc3)c2=O)cc1 | > 11.4 µM (inactive) | -4.28% (inactive) | 0.316 µM (active) | -4.51% (inactive) | > 9.22 µM (inactive) | > 46 µM (inactive) | inactive | -15.7% (inactive) | 29.3% | 4.55% | inactive | inactive | inactive | inactive | 5.9% (inactive) | inactive | inactive |  |  |  |
| COc1ccccc1-c1nc(N(C)C)c2ccccc2n1 | > 11.4 µM (inactive) | 19.2% (inactive) | 0.398 µM (active) | 31.2% (inactive) | > 46 µM (inactive) | > 46 µM (inactive) | inactive | -1.18% (inactive) | 4.21% | -1.67% | inactive | inactive | inactive | inactive | -18.6% (inactive) | inactive | inactive |  |  |  |
| COc1ccccc1-c1cncnc1N1CCN(C)CC1 | > 11.4 µM (inactive) | 3.96% (inactive) |  | 4.86% (inactive) | > 46 µM (inactive) | > 46 µM (inactive) | inactive | 3.21% (inactive) | 28% | 29.7% | inactive | inactive | inactive | inactive | -14.4% (inactive) | inactive | inactive | 2.51 µM (active) |  |  |
| COCCn1c(=O)c(-c2cccs2)nc2cnc(N3CCN(C)CC3)nc21 | > 11.4 µM (inactive) |  | 15.8 µM (active) | 12% (inactive) | > 9.22 µM (inactive) | > 46 µM (inactive) | inactive | 1.3% (inactive) | 18.6% | 19.9% | inactive | inactive | inactive | inactive |  | inactive | inactive |  | 2.51 µM (active) |  |
| Cc1noc(C)c1-c1cncnc1N1CCN(C)CC1 | > 11.4 µM (inactive) |  | inactive | 24.7% (inactive) | > 46 µM (inactive) | > 46 µM (inactive) | inactive | -1.64% (inactive) | 15.1% | 9.71% | inactive | inactive | inactive | inactive | -0.298% (inactive) | inactive | inactive |  |  | inactive |
